# Reference: ChEMBL document CHEMBL4513216, “Probing the Open Global Health Chemical Diversity Library for Multistage-Active Starting Points for Next-Generation Antimalarials” (ACS Infect Dis, 2020)
# Hit rate of the full screen: of about 69,000 compounds, about 8,600 (12%) showed an effect of 50% or more. The sample holds strong results, similar compounds and a random draw of the others, so the mix is not that of the screen.
# Tested on: Plasmodium berghei
# Assay: Screen against P. berghei liver stage (PbLuc), transformed with Luciferase, at 10uM
# Assay type: functional, HepG2
# Settings: tested at 10 uM
row,SMILES,INHIBITION [%]
1,CCCN1CCc2nc(SCc3ccc(F)cc3)[nH]c(=O)c2C1,20
2,Cc1n[nH]c(C)c1C1COCCN1C(=O)Cc1cccc(F)c1 (stereo unspecified),16.8
3,CCOCC1CN(C(=O)c2cnoc2C)Cc2cn(C)nc21 (stereo unspecified),51.2
4,COc1c(CNCc2nnc3n2CCCCC3)c(C(C)C)nn1C,27.9
5,COc1cc(F)ccc1-c1cc(CO)ccn1,37.7
6,Cc1cc(-c2cc(S(=O)(=O)N3C[C@H](C4CC4)[C@@H](N)C3)c(C)s2)[nH]n1,25.5
7,CN(C)c1cc(CNC(=O)Nc2ccc(N3CCCC3)nc2)ccn1,69.7
8,C[C@@H]1CN(C(=O)c2nc3sccn3c2-c2ncc[nH]2)C[C@H](C)O1,11.3
9,C[C@H]1CN(C(=O)c2cccnc2)C[C@@]12CCN(CCN1CCCC1)C2=O,23.6
10,Cc1ncsc1CN1C[C@H](C(=O)NC2CCCC2)[C@@H]2CCO[C@@H]2C1,52
11,CCN(CC1CCOC1)C(=O)c1cc(F)ccc1N1CCN(C)CC1 (stereo unspecified),7.27
12,CS(=O)(=O)Nc1ccc(CNC(=O)CN2CCc3ccccc32)cc1,16.6
13,Cn1cnnc1CCC(=O)N1CCCC(OCc2cccnc2)C1 (stereo unspecified),51
14,COCCNc1cc(C2CCCNC2)ccn1 (stereo unspecified),-14.775
15,Cc1cccc(Nc2nccnc2C2CCCN(CC(=O)N(C)C)C2)n1 (stereo unspecified),36.7
16,COC(=O)CN(C(=O)c1cc(C)c(F)cc1F)c1cccc(C)n1,61.7
17,O=C(O)Cn1nc(-c2ccccc2F)ccc1=O,26.4
18,Cc1cnn(CC(C)NCc2csc(-c3cnn(C)c3)n2)c1 (stereo unspecified),47.1
19,COCC(=O)N1CCc2ncc(Cn3cncn3)n2CC1,15.9
20,CC(=O)N1CC[C@@H]2CN(Cc3ccncc3)S(=O)(=O)[C@@H]2CC1,-10.5
21,CNc1cc(N2CCCC2CNCc2cccnc2C)ncn1 (stereo unspecified),21.5
22,NC(=O)c1cnc(-c2ccccc2)nc1CCNC(=O)CN1CCCC1,12.8

row,SMILES,INHIBITION [%]
1,Cc1ccc(-c2cc(CNC(=O)NC3CCCCNC3=O)on2)cc1 (stereo unspecified),-22.1
2,CNC(=O)c1n[nH]c2c1C(c1cccc3c1OC(C)(C)C3)CC(=O)N2 (stereo unspecified),50.1
3,COc1cc(N2CCC3(CC2)CN(S(C)(=O)=O)c2ccccc23)ncn1,46.4
4,Cc1cccc(C(C(=O)NCc2nc(-c3cccnc3)no2)N(C)C)c1 (stereo unspecified),15.3
5,Cn1cccc1C(=O)N1CCc2ncnc(N3CCCC3)c2CC1,48.9
6,CNC(=O)CN1CCOCC12CCN(CCc1ccccc1)CC2,38.1
7,Cc1noc(NC(=O)c2ccc(C)c(F)c2)n1,59
8,Cc1noc(C(C)C)c1C(=O)NS(=O)(=O)c1ccc2c(c1)OCCCO2,7.9
9,NC1(CNC(=O)c2cc3ccccc3[nH]2)CCCC1,-8.28
10,Cc1ccc(CC(=O)NC2CCN(c3cccc(Cl)c3)C2)cn1 (stereo unspecified),42.7
11,CN(C)C(=O)c1ccc(-c2cccc3c2CCNC3)cc1,33.9
12,Cc1cccc(N2CCN(C(=O)c3c(C)nn(C)c3C)CC2)c1C,54.8
13,CC(=O)NCCC(=O)NCC1(c2c(F)cccc2F)CCCC1,24.2
14,O=C(c1ccc(-n2cnnn2)cc1)N1CCCC(n2ccnc2)C1 (stereo unspecified),26.4
15,CCc1ccc(NC(=O)Nc2c(O)oc3ccccc3c2=O)cc1,-11.4
16,CS(=O)(=O)NCc1cc(=O)n2c(n1)CN(CC1CC1)CCC2,37.6
17,c1cnc2c(c1)cc([C@H]1CCCO1)n2CCN1CCOCC1,30.1
18,Cc1cc(S(=O)(=O)N2CCCc3ccccc32)sc1C(=O)O,37.1
19,CN(C)CCNC(=O)c1ccc(S(=O)(=O)N[C@@H]2CCNC2)cc1,87.9
20,Cc1ccc(C(=O)N2CCc3ncc(Cn4cccn4)n3CC2)o1,16.4
21,Cc1cc(C)cc(CCC(=O)N2CCN(c3cc(C)nc(N)n3)CC2)c1,80.5
22,CN(Cc1cncnc1)[C@H]1CN(C(=O)c2ccco2)[C@@H]2CCCO[C@@H]21,-35.8

row,SMILES,INHIBITION [%]
1,CN(C)C(=O)N1CCCC2(CCN(Cc3ccc(Cl)c(F)c3)C2)C1 (stereo unspecified),16.9
2,O=C(C1CCOC1)N1CCc2ncnc(NC3CCC3)c2CC1 (stereo unspecified),51.3
3,Cc1nc2c(N3CCN(CCO)CC3)nc(N)nc2n1C,13.1
4,COC(=O)N1CCCCC1C(=O)N1CCCN(c2ccnc(C)c2)CC1 (stereo unspecified),15.9
5,Cc1cc2n(n1)CC(CNCc1ccccc1-n1cccn1)CN2 (stereo unspecified),-18.605
6,CCCc1c(C2CCOC(C)(C)C2)nc(N)c(C#N)c1-c1cnn(C)c1 (stereo unspecified),4.15
7,CCn1nc(C)c(C(C)NC(=O)c2cnc(N(C)C)nc2C)c1C (stereo unspecified),10.3
8,CN1CCCN(C(=O)NCc2cc(Br)cs2)CC1,-13.935
9,CC(=O)NCC1CCN(C(=O)c2c[nH]c3cc(Cl)ccc23)CC1,35.3
10,CCN1CCC(NC(=O)CN2CCCC2Cn2cc(C)cn2)CC1 (stereo unspecified),11.2
11,CC(=O)N1CCC(c2noc(C3CCC(=O)N3)n2)CC1 (stereo unspecified),18.4
12,Cc1nn(C)c(N2CCOCC2)c1CNCc1cccnc1,32.2
13,CCCc1nnc(NCCCn2nc(C)c(Cl)c2C)o1,16.1
14,Cc1cc(=O)c(C(=O)N2CCCCC2c2ccc(F)cc2)c[nH]1 (stereo unspecified),-4.37
15,CN1C(=O)CC(c2cnn(C)c2)C12CCN(C(=O)c1cccn1C)CC2 (stereo unspecified),26.4
16,NC(=O)c1cc2c(nc1CCOc1ccc(F)cc1)CCC2,31.2
17,CN(CC1(C)COC1)C(=O)c1cc(-c2ccnn2C)nc2ccccc12,1.9
18,O=C(NCCn1cccc1)C1CCCOC1 (stereo unspecified),39.8
19,CCc1nc(NS(=O)(=O)c2ccc(F)cc2C)no1,-3.16
20,CSCC(=O)N(C)Cc1cnn(-c2ccc(F)cc2)c1,13
21,CN1CCN([C@H]2COC[C@@H]3CN(Cc4cccnc4)C[C@@H]32)CC1,57.9
22,Cc1ccccc1CCNC(=O)C1CC(=O)N(CC(F)(F)F)C1 (stereo unspecified),55.5

row,SMILES,INHIBITION [%]
1,Cc1ccc(C(=O)N2CC[C@@H]3[C@H]2CCC(=O)N3c2ccccc2)o1,31.8
2,CC(NC(=O)NCC(F)(F)F)c1nncn1C (stereo unspecified),11.5
3,CC(C)c1ccc(C(N)c2cccs2)cc1 (stereo unspecified),75.6
4,CN1CCC(N(CCc2ccccc2)C(=O)c2ccc(C#N)nc2)CC1,12.5
5,CC(=O)N1CCCC1c1cccc(Cc2ccc(F)cc2)n1 (stereo unspecified),13.6
6,CN(C)CCN1C(=O)CC[C@@H]2[C@H]1CCN2C(=O)c1ccc(C#N)cc1,70.4
7,CO[C@H]1CO[C@@]2(CCCN(S(=O)(=O)c3ccccc3)C2)C1,42.7
8,Cc1ccc(C)c(NC(=O)Nc2c[nH]c(=O)[nH]c2=O)c1,29.2
9,Cc1cnc(N2CC[C@@H](N3CCOCC3)[C@@H]2Cc2ccncc2)nc1,33.4
10,Cc1cnc(C)c(-c2cc(O)c3c(c2)CN(Cc2nccs2)CCO3)n1,-16.9
11,CC(=O)NCC1CCN(Cc2nc(C3CC3)no2)CC1,57.5
12,CCOCc1cnc2n1CCN(C(=O)Cc1cccs1)C2C (stereo unspecified),34.6
13,CNC(=O)c1ccc(-c2ccc(CNC(=O)COC)cc2)nc1C,10.9
14,CN(CC(=O)Nc1ccc(Br)cn1)C(=O)C(C)(C)C,-17.6
15,Cn1nnc2c1CCN(Cc1ccncc1)C2COCc1ccccc1 (stereo unspecified),17.2
16,COCCCNC(=O)c1cn(C(C)C)cc2c(=O)[nH]nc1-2,14.9
17,O=C(c1cnccn1)N1CC2(CCN(Cc3ccsc3)C2)C1,23.3
18,CN1CCC(NC(=O)Nc2cnn(-c3ccccc3Cl)c2)C1=O (stereo unspecified),37.7
19,Cc1cccc(-n2cc3[nH]c(=O)n(Cc4cccc(F)c4)n3c2=O)c1,25.2
20,CN1CCCCC1c1ncc2c(n1)CCN(Cc1ccc(F)cc1)C2 (stereo unspecified),24.4
21,O=C(CCCOc1ccccc1F)Nc1cc[nH]n1,11.5
22,c1cnc(N2CCC3(CCN(CC4CCOCC4)CC3)C2)nc1,5.67

row,SMILES,INHIBITION [%]
1,CC(=O)N1CCCN(C(=O)NCc2ccc(Cl)s2)CC1,25.6
2,Cc1ccc(C(=O)NCCCN(C)S(C)(=O)=O)cc1-n1cccc1,12.9
3,CC(C)c1ccc(N2CCc3onc(-c4ccc(F)c(F)c4)c3C2)nn1,40.3
4,Cc1ccc(C2CCCCCN2C(=O)Nc2cn[nH]c2)o1 (stereo unspecified),-22.05
5,COc1ccc2c(c1)CCCN2C(=O)c1cccc(N(C)C)c1,87.9
6,CCNC(=O)COc1cc(CC)c2c(C)nn(-c3ccc(C)cc3)c2n1,66.1
7,CCc1nc(NC2CC(=O)N(CC3CCCCC3)C2)ncc1C (stereo unspecified),2.97
8,OCCN1CCCCC1c1cc[nH]n1 (stereo unspecified),6.26
9,N#CC(NC(=O)CCCOc1cccnc1)c1ccccc1Cl (stereo unspecified),40.9
10,Cc1ccc(C(=O)N2CC[C@@H]3[C@H]2CCC(=O)N3CC2CC2)o1,37.9
11,Fc1ccc(CNCCn2cccn2)cc1F,26.9
12,c1cnc(N2C[C@H]3CCN(Cc4ccncc4)C[C@H]3C2)nc1,58.4
13,CC(C)=CCN1C[C@@H](C(=O)O)C[C@H](C(=O)Nc2ccc(C)nc2)C1,28.5
14,COC(=O)C1CCCCN1C(=O)c1cn(C/C=C/c2ccccc2)nn1 (stereo unspecified),9.79
15,C[C@@H]1C[C@H](C(F)(F)F)n2nc(C3CCN(S(C)(=O)=O)CC3)cc2N1,1.5
16,Cn1nc(COc2cccnc2)c2c1CCN(c1cnccn1)C2,53.5
17,Cc1cccnc1NCCNC(=O)C1CCN(C(=O)N(C)C)CC1,50.2
18,Cc1nnc(CN(C)Cc2ccc(C(=O)Nc3sccc3C#N)cc2)o1,15.9
